# Results from PubChem BioAssay AID1159580 (chemical genetic matrix, 2015).
# The campaign covered roughly 5,500 compounds. About 2,000 (36%) were called active. Roughly 18% stayed inconclusive and do not appear here. The list shows a part of the results. A number with no mark means an inactive call. Cut-off read from the data, not from the text of the source: active = normalized growth mostly below about 0.91 (no sharp cut-off); inconclusive = no clear call, values can overlap the other calls; inactive = mostly above about 0.92.
# Assay: chemical genetic growth profiling, strain panel (AID 1159580);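 note: tested at 20 µM; growth read once vehicle control cultures reached saturation at 30 °C; 1 = growth at the plate median or of vehicle wells; lower values mean less growth of the strain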
# Conditions: growth OD
smiles,measurement,setting,value
CC(C)=CCc1c(O)cc2oc(C)cc(=O)c2c1O,normalized growth,"S. cerevisiae deletion strains, locus YJR043C, strain POL32, active compounds read low",0.847 (active)
same,normalized growth,"S. cerevisiae deletion strains, locus YJR066W, strain TOR1, active compounds read low",0.941
same,normalized growth,"S. cerevisiae deletion strains, locus YJR075W, strain HOC1, active compounds read low",1.03
same,normalized growth,"S. cerevisiae deletion strains, locus YKL009W, strain mrt4, active compounds read low",0.974
same,normalized growth,"S. cerevisiae deletion strains, locus YKL068W, active compounds read low",0.982
same,normalized growth,"S. cerevisiae deletion strains, locus YKL085W, strain MDH1 (second series), active compounds read low",0.983
same,normalized growth,"S. cerevisiae deletion strains, locus YKL085W, strain MDH1, active compounds read low",0.983
same,normalized growth,"S. cerevisiae deletion strains, locus YKL160W, strain elf1, active compounds read low",0.963
same,normalized growth,"S. cerevisiae deletion strains, locus YKL190W, strain CNB1, active compounds read low",1
same,normalized growth,"S. cerevisiae deletion strains, locus YKR001C, strain vps1, active compounds read low",0.723 (active)
same,normalized growth,"S. cerevisiae deletion strains, locus YKR026C, strain gcn3, active compounds read low",0.977
same,normalized growth,"S. cerevisiae deletion strains, locus YKR091W, strain srl3, active compounds read low",0.98
same,normalized growth,"S. cerevisiae deletion strains, locus YLL001W, strain dnm1, active compounds read low",0.964
same,normalized growth,"S. cerevisiae deletion strains, locus YLL026W, active compounds read low",0.981
same,normalized growth,"S. cerevisiae deletion strains, locus YLL041C, strain sdh2, active compounds read low",0.979
same,normalized growth,"S. cerevisiae deletion strains, locus YLR027C, strain aat2, active compounds read low",0.983
same,normalized growth,"S. cerevisiae deletion strains, locus YLR039C, strain RIC1, active compounds read low",0.834
same,normalized growth,"S. cerevisiae deletion strains, locus YLR058C, strain SHM2, active compounds read low",0.966
same,normalized growth,"S. cerevisiae deletion strains, locus YLR102C, strain apc9, active compounds read low",0.987
same,normalized growth,"S. cerevisiae deletion strains, locus YLR113W, strain HOG1, active compounds read low",0.854 (active)
same,normalized growth,"S. cerevisiae deletion strains, locus YLR221C, strain rsa3, active compounds read low",0.95
same,normalized growth,"S. cerevisiae deletion strains, locus YLR258W, strain gsy2, active compounds read low",0.97
same,normalized growth,"S. cerevisiae deletion strains, locus YLR262C, strain YPT6 (second series), active compounds read low",0.781 (active)
same,normalized growth,"S. cerevisiae deletion strains, locus YLR268W, strain sec22, active compounds read low",0.939
same,normalized growth,"S. cerevisiae deletion strains, locus YLR320W, strain mms22, active compounds read low",0.961
same,normalized growth,"S. cerevisiae deletion strains, locus YLR330W, strain CHS5, active compounds read low",0.937
same,normalized growth,"S. cerevisiae deletion strains, locus YLR342W, strain FKS1, active compounds read low",0.974
same,normalized growth,"S. cerevisiae deletion strains, locus YLR357W, strain rsc2, active compounds read low",0.913
same,normalized growth,"S. cerevisiae deletion strains, locus YLR370C, strain arc18, active compounds read low",0.996
same,normalized growth,"S. cerevisiae deletion strains, locus YLR371W, strain rom2, active compounds read low",0.957
same,normalized growth,"S. cerevisiae deletion strains, locus YLR384C, strain iki3, active compounds read low",0.976
same,normalized growth,"S. cerevisiae deletion strains, locus YLR418C, strain cdc73, active compounds read low",0.898
same,normalized growth,"S. cerevisiae deletion strains, locus YML016C, strain PPZ1, active compounds read low",0.997
same,normalized growth,"S. cerevisiae deletion strains, locus YML032C, strain rad52, active compounds read low",0.907
same,normalized growth,"S. cerevisiae deletion strains, locus YML120C, strain ndi1, active compounds read low",0.98
same,normalized growth,"S. cerevisiae deletion strains, locus YML124C, strain tub3, active compounds read low",0.985
same,normalized growth,"S. cerevisiae deletion strains, locus YMR058W, strain fet3, active compounds read low",0.946
same,normalized growth,"S. cerevisiae deletion strains, locus YMR078C, strain ctf18, active compounds read low",0.994
same,normalized growth,"S. cerevisiae deletion strains, locus YMR125W, strain sto1, active compounds read low",0.981
same,normalized growth,"S. cerevisiae deletion strains, locus YMR129W, active compounds read low",0.98
same,normalized growth,"S. cerevisiae deletion strains, locus YMR205C, strain PFK2, active compounds read low",0.954
same,normalized growth,"S. cerevisiae deletion strains, locus YMR223W, strain ubp8, active compounds read low",0.931
same,normalized growth,"S. cerevisiae deletion strains, locus YMR231W, strain pep5, active compounds read low",0.981
same,normalized growth,"S. cerevisiae deletion strains, locus YMR263W, strain SAP30, active compounds read low",0.992
same,normalized growth,"S. cerevisiae deletion strains, locus YMR307W, strain GAS1, active compounds read low",0.549 (active)
same,normalized growth,"S. cerevisiae deletion strains, locus YNL067W, strain RPL9B, active compounds read low",1.01
same,normalized growth,"S. cerevisiae deletion strains, locus YNL071W, strain lat1, active compounds read low",0.975
same,normalized growth,"S. cerevisiae deletion strains, locus YNL153C, strain GIM3, active compounds read low",0.932
same,normalized growth,"S. cerevisiae deletion strains, locus YNL183C, strain NPR1, active compounds read low",0.91
same,normalized growth,"S. cerevisiae deletion strains, locus YNL209W, strain ssb2, active compounds read low",0.996
same,normalized growth,"S. cerevisiae deletion strains, locus YNL233W, strain BNI4, active compounds read low",0.926
same,normalized growth,"S. cerevisiae deletion strains, locus YNL248C, strain rpa49, active compounds read low",0.968
same,normalized growth,"S. cerevisiae deletion strains, locus YNL250W, strain rad50, active compounds read low",0.993
same,normalized growth,"S. cerevisiae deletion strains, locus YNL271C, strain bni1, active compounds read low",0.98
same,normalized growth,"S. cerevisiae deletion strains, locus YNL298W, strain CLA4, active compounds read low",0.954
same,normalized growth,"S. cerevisiae deletion strains, locus YNL307C, strain MCK1, active compounds read low",0.989
same,normalized growth,"S. cerevisiae deletion strains, locus YNL322C, strain KRE1 (second series), active compounds read low",0.964
same,normalized growth,"S. cerevisiae deletion strains, locus YNR049C, strain mso1, active compounds read low",0.964
same,normalized growth,"S. cerevisiae deletion strains, locus YNR052C, strain pop2, active compounds read low",1
same,normalized growth,"S. cerevisiae deletion strains, locus YOL012C, strain htz1",1.24
same,normalized growth,"S. cerevisiae deletion strains, locus YOL147C, strain pex11, active compounds read low",0.954
same,normalized growth,"S. cerevisiae deletion strains, locus YOR001W, strain rrp6, active compounds read low",0.981
same,normalized growth,"S. cerevisiae deletion strains, locus YOR061W, strain CKA2, active compounds read low",0.955
same,normalized growth,"S. cerevisiae deletion strains, locus YOR069W, strain VPS5, active compounds read low",0.987
same,normalized growth,"S. cerevisiae deletion strains, locus YOR070C, strain gyp1, active compounds read low",0.983
same,normalized growth,"S. cerevisiae deletion strains, locus YOR080W, strain dia2, active compounds read low",1
same,normalized growth,"S. cerevisiae deletion strains, locus YOR083W, strain WHI5, active compounds read low",0.947
same,normalized growth,"S. cerevisiae deletion strains, locus YOR106W, strain vam3, active compounds read low",0.934
same,normalized growth,"S. cerevisiae deletion strains, locus YOR136W, strain idh2, active compounds read low",0.979
same,normalized growth,"S. cerevisiae deletion strains, locus YOR144C, strain elg1, active compounds read low",0.965
same,normalized growth,"S. cerevisiae deletion strains, locus YOR184W, strain ser1, active compounds read low",0.829 (active)
same,normalized growth,"S. cerevisiae deletion strains, locus YOR231W, strain MKK1, active compounds read low",0.958
same,normalized growth,"S. cerevisiae deletion strains, locus YOR265W, strain rbl2, active compounds read low",0.971
same,normalized growth,"S. cerevisiae deletion strains, locus YOR270C, strain vph1, active compounds read low",1.08
same,normalized growth,"S. cerevisiae deletion strains, locus YOR290C, strain snf2, active compounds read low",0.939
same,normalized growth,"S. cerevisiae deletion strains, locus YOR316C, strain cot1, active compounds read low",0.997
same,normalized growth,"S. cerevisiae deletion strains, locus YPL051W, strain arl3, active compounds read low",0.952
same,normalized growth,"S. cerevisiae deletion strains, locus YPL055C, strain LGE1, active compounds read low",0.945
same,normalized growth,"S. cerevisiae deletion strains, locus YPL078C, strain atp4, active compounds read low",0.966
same,normalized growth,"S. cerevisiae deletion strains, locus YPL106C, strain sse1, active compounds read low",0.978
same,normalized growth,"S. cerevisiae deletion strains, locus YPL240C, strain hsp82, active compounds read low",0.982
same,normalized growth,"S. cerevisiae deletion strains, locus YPL256C, strain CLN2, active compounds read low",1.01
same,normalized growth,"S. cerevisiae deletion strains, locus YPR119W, strain clb2, active compounds read low",0.995
same,normalized growth,"S. cerevisiae deletion strains, locus YPR141C, strain kar3, active compounds read low",1
same,normalized growth,"S. cerevisiae deletion strains, locus YPR163C, strain tif3, active compounds read low",0.975
same,normalized growth,"S. cerevisiae deletion strains, locus YPR167C, strain met16, active compounds read low",0.956
same,normalized growth,"S. cerevisiae deletion strains, strain wtn01, active compounds read low",0.891 (active)
same,normalized growth,"S. cerevisiae strains, strain wild type, active compounds read low",0.922
